Test results taken from PMC5540273 (PLoS ONE, 2017).
Where “and” joins values, the source holds several entries; their conditions need not be identical. Equal entries are not always repeated. Where two headings read alike, the source gives them in different places.

Assays:
AMPK-alpha2 = test system: T1, AMPK-alpha2; settings: concentration: 1 μM, replicates: in singlicate, n = 1
T1 construct: gene PRKAA2

ANKK1 = settings: concentration: 1 μM, replicates: in singlicate; n = 1
ARK5 = test system: T2, ARK5; settings: concentration: 1 μM, replicates: in singlicate, n = 1
T2 construct: gene NUAK1

ASK1 = test system: T3, ASK1; settings: concentration: 1 μM, replicates: in singlicate, n = 1
T3 construct: gene MAP3K5

ASK2 = test system: T4, ASK2; settings: concentration: 1 μM, replicates: in singlicate, n = 1
T4 construct: gene MAP3K6

AURKA = settings: concentration: 1 μM, replicates: in singlicate, n = 1
AURKB = settings: concentration: 1 μM, replicates: in singlicate, n = 1
AURKC = settings: concentration: 1 μM, replicates: in singlicate, n = 1
AXL = settings: concentration: 1 μM, replicates: in singlicate, n = 1
BIKE = test system: T5, BIKE; settings: concentration: 1 μM, replicates: in singlicate, n = 1
T5 construct: gene BMP2K

BLK = settings: concentration: 1 μM, replicates: in singlicate, n = 1
BMPR1A = settings: concentration: 1 μM, replicates: in singlicate, n = 1
BMPR1B = settings: concentration: 1 μM, replicates: in singlicate, n = 1
BMPR2 = settings: concentration: 1 μM, replicates: in singlicate, n = 1
BMX = settings: concentration: 1 μM, replicates: in singlicate, n = 1
BRAF = settings: concentration: 1 μM, replicates: in singlicate; n = 1
BRK = test system: T6, BRK; settings: concentration: 1 μM, replicates: in singlicate, n = 1
T6 construct: gene PTK6

BRSK1 = settings: concentration: 1 μM, replicates: in singlicate, n = 1
BRSK2 = settings: concentration: 1 μM, replicates: in singlicate, n = 1
BTK = settings: concentration: 1 μM, replicates: in singlicate; n = 1
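Note: KINOMEscan kinase panel screen.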

Compound: COc1ccc(Nc2nccc(N3CCC(NC(=O)Nc4cc(C)ccc4C)C3)n2)cc1 (centres unmarked) [GSK1379741]
- %Inh (AMPK-alpha2): 0%
- %Inh (ANKK1): 0%
- %Inh (ARK5): 11%
- %Inh (ASK1): 12%
- %Inh (ASK2): 0%
- %Inh (AURKA): 15%
- %Inh (AURKB): 37%
- %Inh (AURKC): 46%
- %Inh (AXL): 0%
- %Inh (BIKE): 0%
- %Inh (BLK): 0%
- %Inh (BMPR1A): 0%
- %Inh (BMPR1B): 0%
- %Inh (BMPR2): 0%
- %Inh (BMX): 0%
- %Inh (BRAF): 0%
- %Inh (BRK): 5%
- %Inh (BRSK1): 0%
- %Inh (BRSK2): 0%
- %Inh (BTK): 0%

Compound: COc1cc(Nc2nccc(N3CCC(NC(=O)c4cccc(NC(C)=O)c4)C3)n2)cc(OC)c1OC (centres unmarked) [GSK1379754]
- %Inh (AMPK-alpha2): 12%
- %Inh (ANKK1): 34%
- %Inh (ARK5): 31%
- %Inh (ASK1): 0%
- %Inh (ASK2): 0%
- %Inh (AURKA): 97.6%
- %Inh (AURKB): 0%
- %Inh (AURKC): 88%
- %Inh (AXL): 36%
- %Inh (BIKE): 86%
- %Inh (BLK): 34%
- %Inh (BMPR1A): 0%
- %Inh (BMPR1B): 0%
- %Inh (BMPR2): 0%
- %Inh (BMX): 18%
- %Inh (BRAF): 3%
- %Inh (BRK): 19%
- %Inh (BRSK1): 26%
- %Inh (BRSK2): 0%
- %Inh (BTK): 0%

Compound: Nc1nccc(-c2c(-c3ccc(F)cc3)ncn2C2CCN(CC(F)(F)F)CC2)n1 [SB-236560]
- %Inh (AMPK-alpha2): 0%
- %Inh (ANKK1): 0%
- %Inh (ARK5): 0%
- %Inh (ASK1): 0%
- %Inh (ASK2): 0%
- %Inh (AURKA): 2%
- %Inh (AURKB): 0%
- %Inh (AURKC): 0%
- %Inh (AXL): 46%
- %Inh (BIKE): 0%
- %Inh (BLK): 0%
- %Inh (BMPR1A): 0%
- %Inh (BMPR1B): 0%
- %Inh (BMPR2): 45%
- %Inh (BMX): 0%
- %Inh (BRAF): 0%
- %Inh (BRK): 0%
- %Inh (BRSK1): 40%
- %Inh (BRSK2): 0%
- %Inh (BTK): 37%

Compound: NCCNS(=O)(=O)c1ccc(-c2ccnc3[nH]ccc23)cc1 [GSK977617]
- %Inh (AMPK-alpha2; 1 µM): 60% and 31%
- %Inh (ANKK1): 0%
- %Inh (ARK5; 1 µM): 45% and 17%
- %Inh (ASK1; 1 µM): 30% and 5%
- %Inh (ASK2; 1 µM): 21% and 18%
- %Inh (AURKA; 1 µM): 51% and 39%
- %Inh (AURKB; 1 µM): 71% and 67%
- %Inh (AURKC; 1 µM): 92.4% and 84%
- %Inh (AXL; 1 µM): 93% and 87%
- %Inh (BIKE; 1 µM): 97.4% and 93.3%
- %Inh (BLK; 1 µM): 49% and 16%
- %Inh (BMPR1A; 1 µM): 10% and 0%
- %Inh (BMPR1B; 1 µM): 0% and 22%
- %Inh (BMPR2; 1 µM): 18% and 27%
- %Inh (BMX; 1 µM): 2% and 0%
- %Inh (BRAF): 0%
- %Inh (BRK; 1 µM): 0% and 9%
- %Inh (BRSK1; 1 µM): 28% and 5%
- %Inh (BRSK2; 1 µM): 25% and 0%
- %Inh (BTK): 0%

Compound: CSc1ccc(-c2cc3ncnc(SCC(=O)O)c3s2)cc1
- %Inh (AMPK-alpha2): 5%
- %Inh (ANKK1): 0%
- %Inh (ARK5): 0%
- %Inh (ASK1): 0%
- %Inh (ASK2): 0%
- %Inh (AURKA): 0%
- %Inh (AURKB): 78%
- %Inh (AURKC): 12%
- %Inh (AXL): 5%
- %Inh (BIKE): 12%
- %Inh (BLK): 10%
- %Inh (BMPR1A): 0%
- %Inh (BMPR1B): 0%
- %Inh (BMPR2): 0%
- %Inh (BMX): 0%
- %Inh (BRAF): 0%
- %Inh (BRK): 4%
- %Inh (BRSK1): 6%
- %Inh (BRSK2): 10%
- %Inh (BTK): 0%

Compound: NS(=O)(=O)c1cccc(-c2ccc3ncc(N4CCOCC4)nc3c2)c1 [GSK1535721]
- %Inh (AMPK-alpha2): 12%
- %Inh (ANKK1): 15%
- %Inh (ARK5): 0%
- %Inh (ASK1): 0%
- %Inh (ASK2): 0%
- %Inh (AURKA): 19%
- %Inh (AURKB): 0%
- %Inh (AURKC): 0%
- %Inh (AXL): 2%
- %Inh (BIKE): 0%
- %Inh (BLK): 0%
- %Inh (BMPR1A): 0%
- %Inh (BMPR1B): 7%
- %Inh (BMPR2): 2%
- %Inh (BMX): 30%
- %Inh (BRAF): 0%
- %Inh (BRK): 13%
- %Inh (BRSK1): 0%
- %Inh (BRSK2): 0%
- %Inh (BTK): 1%

Compound: Cn1ccc2ncnc(Oc3ccc(NC(=O)Nc4ccncc4)c(Cl)c3)c21
- %Inh (AMPK-alpha2): 5%
- %Inh (ANKK1): 0%
- %Inh (ARK5): 14%
- %Inh (ASK1): 0%
- %Inh (ASK2): 0%
- %Inh (AURKA): 0%
- %Inh (AURKB): 3%
- %Inh (AURKC): 0%
- %Inh (AXL): 0%
- %Inh (BIKE): 0%
- %Inh (BLK): 0%
- %Inh (BMPR1A): 1%
- %Inh (BMPR1B): 0%
- %Inh (BMPR2): 20%
- %Inh (BMX): 0%
- %Inh (BRAF): 0%
- %Inh (BRK): 0%
- %Inh (BRSK1): 0%
- %Inh (BRSK2): 0%
- %Inh (BTK): 0%

Compound: O=C1Cc2cc(Nc3nc(NCc4cccc(S(=O)(=O)C(F)(F)F)c4)ncc3C(F)(F)F)ccc2N1
- %Inh (AMPK-alpha2): 0%
- %Inh (ANKK1): 0%
- %Inh (ARK5): 22%
- %Inh (ASK1): 11%
- %Inh (ASK2): 0%
- %Inh (AURKA): 1%
- %Inh (AURKB): 13%
- %Inh (AURKC): 0%
- %Inh (AXL): 2%
- %Inh (BIKE): 0%
- %Inh (BLK): 1%
- %Inh (BMPR1A): 0%
- %Inh (BMPR1B): 18%
- %Inh (BMPR2): 19%
- %Inh (BMX): 0%
- %Inh (BRAF): 1%
- %Inh (BRK): 0%
- %Inh (BRSK1): 3%
- %Inh (BRSK2): 0%
- %Inh (BTK): 0%

Compound: NS(=O)(=O)c1cccc(-c2ccc3nccc(-c4cccc(S(N)(=O)=O)c4)c3c2)c1 [GW867253]
- %Inh (AMPK-alpha2): 6%
- %Inh (ANKK1): 0%
- %Inh (ARK5): 0%
- %Inh (ASK1): 0%
- %Inh (ASK2): 0%
- %Inh (AURKA): 19%
- %Inh (AURKB): 45%
- %Inh (AURKC): 0%
- %Inh (AXL): 0%
- %Inh (BIKE): 0%
- %Inh (BLK): 0%
- %Inh (BMPR1A): 0%
- %Inh (BMPR1B): 3%
- %Inh (BMPR2): 33%
- %Inh (BMX): 0%
- %Inh (BRAF): 0%
- %Inh (BRK): 0%
- %Inh (BRSK1): 0%
- %Inh (BRSK2): 5%
- %Inh (BTK): 0%

Compound: Cc1cccc(-c2nc(-c3ccc(S(C)(=O)=O)cc3)sc2-c2ccncc2)c1
- %Inh (AMPK-alpha2): 7%
- %Inh (ANKK1): 0%
- %Inh (ARK5): 13%
- %Inh (ASK1): 0%
- %Inh (ASK2): 15%
- %Inh (AURKA): 24%
- %Inh (AURKB): 23%
- %Inh (AURKC): 0%
- %Inh (AXL): 12%
- %Inh (BIKE): 0%
- %Inh (BLK): 0%
- %Inh (BMPR1A): 0%
- %Inh (BMPR1B): 0%
- %Inh (BMPR2): 0%
- %Inh (BMX): 0%
- %Inh (BRAF): 15%
- %Inh (BRK): 0%
- %Inh (BRSK1): 40%
- %Inh (BRSK2): 27%
- %Inh (BTK): 0%
